The nature of test [1]: CCTE_Simmons_MITO_basal_resp_rate: CCTE's HepG2 Seahorse XF Respirometric Screening Assay at Basal Respiratory State, Simmons Lab (AID 2284001). To be noted: actives raise or lower the signal. The gist of the method: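 HepG2 cells were given test chemicals at 7 concentrations, 125 nM to 100 uM final, and oxygen consumption rate was read every 6 min (3 min mix, 3 min measure) over 72 min. Basal-phase OCR was fitted bidirectionally against DMSO.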

The nature of test [2]: CCTE_Simmons_MITO_max_resp_rate: CCTE's HepG2 Seahorse XF Respirometric Screening Assay at Maximal Respiratory State [uncoupled], Simmons Lab (AID 2284002). To be noted: actives raise or lower the signal. The gist of the method: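 Maximal (FCCP-uncoupled) respiration rate in HepG2, from Seahorse kinetic OCR over 72 min at 6 min cycles. Compounds at 125 nM–100 uM final, 7 points, three biological replicates; both directions fit relative to DMSO.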

Test [3] is described as follows: CCTE_Simmons_MITO_inhib_resp_rate: CCTE's HepG2 Seahorse XF Respirometric Screening Assay at Inhibited Respiratory State [full ETC block], Simmons Lab (AID 2284006). Particulars: actives raise or lower the signal. The gist of the method: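 Compound injected onto HepG2 cells (125 nM–100 uM final, 7 points); FCCP then rotenone/antimycin A added. Oxygen consumption read every 6 min (3 min mix, 3 min measure) for 72 min. Inhibited-state OCR fitted against DMSO.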

A short description of test [4]: CCTE_Simmons_MITO_viability: CellTiter-Glo Viability Assessment for CCTE's HepG2 Seahorse XF Respirometric Screening Assay [post-hoc], Simmons Lab (AID 2284007; active means hit-call score of the fitted dose curve at least 0.9, where 1 is the maximum;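 on AC50: cells exposed to chemical for 90 min before the ATP read; actives lower ATP signal relative to DMSO baseline meaning reduced viability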). The gist of the method: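 After the Seahorse oxygen-consumption sequence (basal, FCCP, rotenone/antimycin A; 72 min total), HepG2 viability was scored as ATP content by bioluminescence. Chemicals ran at seven concentrations up to 100 uM final for 90 min.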

A short description of test [5]: CCTE_Shafer_MEA_acute_spike_number: CCTE's Neural Acute Assay for Total Number of Spikes, Shafer Lab (AID 2284008).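 On AC50: curve fitted for decrease in spike count so AC50 reflects inhibitors.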 In outline:
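Total spike count from 40 min recordings before and during compound exposure (0.03-40 uM), given as per-well percent change. Cortical cultures from rat, DIV 13 or 15, 37 C; adaptive detection threshold 8x rms noise.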

Test [6] can be described thus: CCTE_Shafer_MEA_acute_firing_rate_mean: CCTE's Neural Acute Assay for Mean Firing Rate, Shafer Lab (AID 2284009).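 Further: analyzed for loss of signal so actives lower firing rate relative to DMSO.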 In outline: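 Read-out: well-mean spike rate (spikes/recording length/electrodes), % change from 40 min pre-dose baseline to 40 min with compound. Rat cortical cultures, DIV 13 or 15, 37 C; 0.03-40 uM; DMSO as negative control.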
Test [7] is described as follows: CCTE_Harrill_HTTr_Viability_MCF7: CCTE's 6-hour Cell Viability Assessment for the High-Throughput Transcriptomics (HTTr) Platform, in MCF-7 cells cultured in DMEM + 10% fetal bovine serum, Harrill Lab (AID 2284010). In outline:
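Cells were dosed with chemicals in an eight-point dilution series, imaged 6 hours later for propidium iodide uptake, and the endpoint was analyzed by bidirectional fitting against DMSO as negative control.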

Test [8] deals with Nucleoli Translocation, AR (gene 367) (UniProt P10275). In words: UPITT_HCI_U2OS_AR_TIF2_Nucleoli_Antagonist: University of Pittsburgh U2OS Androgen Receptor-Transcriptional Intermediary Factor 2 (AR-TIF2) Antagonism High Content Imaging Assay for Nucleoli Translocation (AID 2283997; active means hit-call score of the fitted dose curve at least 0.9, where 1 is the maximum). The gist of the method: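 U2OS cells expressing RFP-tagged human AR and GFP-tagged TIF2 were imaged by high-content fluorescence microscopy for red AR signal in the nucleolar region. Compounds were screened at 20 uM final (0.2% DMSO), with activity fitted relative to DHT as baseline.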

The target is the same in test [9]. In words: UPITT_HCI_U2OS_AR_TIF2_Nucleoli_Agonist: University of Pittsburgh U2OS Androgen Receptor-Transcriptional Intermediary Factor 2 (AR-TIF2) Agonism High Content Imaging Assay for Nucleoli Translocation (AID 2283998; active means hit-call score of the fitted dose curve at least 0.9, where 1 is the maximum). The gist of the method:
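Nucleolar translocation of AR-RFP, with TIF2-GFP coexpressed in human osteosarcoma U2OS, imaged by high-content fluorescence. Compounds tested singly at 20 uM final, confirmed in triplicate, then titrated 0.195–50 uM final; gain-of-signal relative to DMSO.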

Test [10] deals with Ratio of Nucleoli Translocation and Cytoplasm, AR (gene 367) (UniProt P10275). In words: UPITT_HCI_U2OS_AR_TIF2_Nucleoli_Cytoplasm_Ratio_Agonist: University of Pittsburgh U2OS Androgen Receptor-Transcriptional Intermediary Factor 2 (AR-TIF2) Agonism High Content Imaging Assay for Ratio of Nucleoli Translocation and Cytoplasm (AID 2284000; active means hit-call score of the fitted dose curve at least 0.9, where 1 is the maximum;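 further: hits raise the red nucleolar to cytoplasm ratio above vehicle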). The gist of the method: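 U2OS cells expressing RFP-tagged human AR and GFP-tagged TIF2 were imaged by high-content fluorescence microscopy. The endpoint is the ratio of nucleolar to cytoplasmic red fluorescence, fitted for gain of signal relative to DMSO. Concentration-response spanned 0.195 to 50 uM final (0.5% DMSO).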

The subject of a further test is DIO1 (gene 1733). In words: CCTE_GLTED_hDIO1: CCTE's human Deiodinase 1 (DIO1) Inhibition Assay, Great Lakes Toxicology and Ecology Division (GLTED) Lab (AID 2283987; active means hit-call score of the fitted dose curve at least 0.9, where 1 is the maximum;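 further: isolated human DIO1 enzyme in a cell-free setup rather than cells; enzyme activity read as free iodide liberated from substrate via Sandell-Kolthoff colorimetry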). In outline:
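Inhibition read as reduced iodide release: after 3 h of human DIO1 with chemical, free iodide is quantified colorimetrically (Sandell-Kolthoff cerium/arsenic reaction). Triplicate plates, DMSO baseline.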

Test [11] can be described thus: TOX21_TR_RXR_BLA_Antagonist_Followup_viability: Viability Assessment in the Tox21 Thyroid Hormone Receptor beta Retinoid X Receptor alpha (RXRa) Antagonism Beta-lactamase (BLA) Follow-Up Assay (AID 2283979; active means hit-call score of the fitted dose curve at least 0.9, where 1 is the maximum). The gist of the method:
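RXRa-UAS-bla HEK293T cells seeded 2,500/well in phenol red-free DMEM with 2% charcoal-stripped FBS, attached 5 h, then exposed to compounds at 11 concentrations in triplicate for 16 h at 37C/5% CO2. Viability read by CellTiter-Glo ATP luminescence; bidirectional fit versus DMSO.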

Test [12] concerns the target Ratio of Nucleoli Translocation and Cytoplasm, AR (gene 367) (UniProt P10275). In words: UPITT_HCI_U2OS_AR_TIF2_Nucleoli_Cytoplasm_Ratio_Antagonist: University of Pittsburgh U2OS Androgen Receptor-Transcriptional Intermediary Factor 2 (AR-TIF2) Antagonism High Content Imaging Assay for Ratio of Nucleoli Translocation and Cytoplasm (AID 2283999; active means hit-call score of the fitted dose curve at least 0.9, where 1 is the maximum;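 further: antagonists lower the DHT-driven ratio of nucleolar to cytoplasmic red signal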). In outline: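 Human osteosarcoma U2OS line, AR fused to RFP, coactivator TIF2 fused to GFP. Cpds 20 uM final, 0.2% DMSO (screen); 0.195–50 uM final, 0.5% DMSO (CRC). Endpoint: nucleoli/cytoplasm red signal ratio, DHT as baseline, loss-of-signal antagonist mode.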

Results filed as inconclusive are left out. Calls of active or inactive are those of the source. How the source made its calls, unless noted: active means hit-call score of the fitted dose curve at least 0.9, where 1 is the maximum; inactive means score below 0.9.

Ratio of Nucleoli Translocation and Cytoplasm, AR (gene 367), sequence (P10275 whole entry, looked up, the tested form may be a part): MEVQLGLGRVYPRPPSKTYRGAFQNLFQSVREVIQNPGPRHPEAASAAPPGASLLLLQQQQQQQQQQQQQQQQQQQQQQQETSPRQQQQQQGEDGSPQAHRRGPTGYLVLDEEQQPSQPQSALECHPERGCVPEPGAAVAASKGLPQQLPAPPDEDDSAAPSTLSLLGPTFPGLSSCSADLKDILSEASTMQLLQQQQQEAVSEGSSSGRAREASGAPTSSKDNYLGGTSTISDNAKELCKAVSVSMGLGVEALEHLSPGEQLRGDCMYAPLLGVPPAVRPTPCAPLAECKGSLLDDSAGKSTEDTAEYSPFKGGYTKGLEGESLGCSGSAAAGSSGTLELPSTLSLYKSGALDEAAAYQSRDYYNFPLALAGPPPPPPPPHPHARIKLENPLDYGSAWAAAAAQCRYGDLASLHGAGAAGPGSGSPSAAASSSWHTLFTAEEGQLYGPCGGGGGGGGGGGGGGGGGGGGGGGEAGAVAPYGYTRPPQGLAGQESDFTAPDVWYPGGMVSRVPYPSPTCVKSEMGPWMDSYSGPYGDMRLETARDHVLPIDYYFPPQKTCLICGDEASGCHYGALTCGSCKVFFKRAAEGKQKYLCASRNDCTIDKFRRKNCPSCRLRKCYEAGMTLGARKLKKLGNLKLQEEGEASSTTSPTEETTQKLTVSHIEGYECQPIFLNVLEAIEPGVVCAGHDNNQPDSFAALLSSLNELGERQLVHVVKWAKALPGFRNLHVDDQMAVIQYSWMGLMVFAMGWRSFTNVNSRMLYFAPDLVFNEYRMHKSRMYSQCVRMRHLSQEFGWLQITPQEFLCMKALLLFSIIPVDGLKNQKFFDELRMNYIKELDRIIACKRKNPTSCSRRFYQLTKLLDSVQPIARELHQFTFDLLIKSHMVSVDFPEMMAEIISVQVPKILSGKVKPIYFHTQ
Nucleoli Translocation, AR (gene 367), sequence (P10275 whole entry, looked up): as the sequence (P10275 whole entry, looked up, the tested form may be a part) above

As for `C[C@]12CC[C@@H]3c4ccc(O)cc4CC[C@H]3[C@@H]1CC[C@H]2O`, the AC50 in test [1] was 36.1 µM (active). The call in [2], in [3], in [4], in test [5], in test [6] and in [7] was inactive.
As to `Cc1cc(F)ccc1-c1cc(N2CC[C@@H](O)[C@H]2CO)ncc1N(C)C(=O)C(C)(C)c1cc(C(F)(F)F)cc(C(F)(F)F)c1`, the result in [8], in test [3], in test [4] and in test [7] was inactive. The concentration at half-maximal activity (AC50) in test [9] is 40.8 µM (active); in test [10], 60.4 µM (active); in test [1] it was 40.8 µM (active); in test [2] it was 36.7 µM (active).
Turning to `CCCCCCCCOC(=O)c1cc(O)c(O)c(O)c1`, the AC50 is 101 µM (active) in the test on DIO1 (gene 1733); 13.6 µM (active) in test [1]; 11.5 µM (active) in test [2]; 4.46 µM (active) in [5]; 4.46 µM (active) in test [6]. The call in test [3] and in [7] was inactive.
For `COc1cc(C(=O)NC2CCN(C)CC2)ccc1Nc1ncc2c(n1)N(C1CCCC1)CC(F)(F)C(=O)N2C`, the AC50 in test [11] is 26 µM (active); in test [9], 46.5 µM (active); in [5], 7.05 µM (active); in [6] it was 7.05 µM (active). The molecule was called inactive in test [8], in test [12], in [10] and in [7].
For `Oc1ccc2ccccc2c1`, the molecule was classed as inactive in test [8], in test [9], in test [12], in test [10] and in test [7].
For the molecule `CN(C[C@@H](CC[N+]12CCC(C3CCCCC3)(CC1)CC2)c1ccc(Cl)c(Cl)c1)C(=O)c1cc(C(F)(F)F)cc(C(F)(F)F)c1`, the AC50 in the test on DIO1 (gene 1733) is 57.6 µM (active); in test [8], 50 µM (active); in test [12], 29.6 µM (active); in [10] it was 50 µM (active); in test [5], 0.273 µM (active); in test [6] it was 0.273 µM (active). The AC50 in [7] was 78.6 µM (active).
In the case of `CC(=O)N1CCN(c2ccc(OC[C@H]3CO[C@](Cn4ccnc4)(c4ccc(Cl)cc4Cl)O3)cc2)CC1`, the AC50 was 8.55 µM (active) in test [1], 12.7 µM (active) in test [2] and 9.46 µM (active) in test [3]. Besides, the result in test [4], in [5], in test [6] and in [7] was inactive.
`O=C1c2ccccc2C(=O)N1CCc1noc(-c2ccc(CN3CCCCCC3)s2)n1`: the AC50 in [1] was 57.5 µM (active); in [2], 39.8 µM (active). Besides, the molecule was called inactive in test [3], in test [4] and in [7].
`CCN(CC)C(=O)c1cc(S(=O)(=O)Cc2ccccc2)c(N2CCC(c3ccccc3)CC2)cc1N(CC)CCN(C)C`: the results for the AC50 (in the test on DIO1 (gene 1733); in [5]; in [6]) were 40 µM (active), 3.04 µM (active) and 3.04 µM (active), respectively. Moreover, in [7], the result was inactive.
As to `CN1C(=O)N(c2ccccc2Br)Cc2cnc(Nc3ccc4c(c3)OCC(CO)O4)nc21` (stereo not given), the AC50 in [1] is 35.1 µM (active); in test [2], 50 µM (active); in test [4] it was 33.7 µM (active). Moreover, the outcome in test [3] and in test [7] was inactive.
On to `O=C(O)Cn1c(=O)n(Cc2ccc(Br)cc2F)c(=O)c2ccc(Cl)cc21`, for which the molecule was classed as inactive in test [8], in test [9], in test [12], in test [10] and in [7].
As to `CCOC(=O)O[C@H](C)OC(=O)c1ccc2c(c1)cc(C(=O)NC1CCN(C(C)C)CC1)n2Cc1cc(-c2ccc(Cl)s2)on1`, the half-maximal activity concentration (AC50) with DIO1 (gene 1733) is 97.5 µM (active); in test [7], 76.7 µM (active).

Source of the values: PubChem BioAssay (EPA / NIEHS).
